Experimental findings from PubChem BioAssay (NCATS) are described below.

Results filed as inconclusive are left out. Unmarked numbers belong to inactive results. Active and inactive are the calls of the source. The call rests on the fitted dose curve; in most records, active means well fitted inhibition curve with a large enough effect; inconclusive means small, poorly fitted or top-dose-only effect; inactive means no such curve, though single readings can be large or run the other way.
On the % scale 0 is the no-effect control and ±100 the full control effect; potency means the concentration at half of the fitted maximal effect.

The subject of this assay is Zika virus NS2B-NS3 protease (linked construct). Put plainly: Primary screen NINDS Rhodamine qHTS for Zika virus inhibitors (AID 1347160). Further: nearly all actives have a fitted effect of over 55% in size. The following applies: purified NS2B-NS3 protease, Rhodamine110 substrate fluorescence; series mostly up to 57.1 µM; activity change, negative = inhibition: at the top concentration. An outline of the steps:
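Each compound, titrated, sat 15 min with 25 nM linked protease before 1.5 microM Rhodamine110 substrate went in. Fluorescence gain over the next 15 min, in pH 8.0 Tris with Tween 20, gave Hill-fitted curves.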
Background: qHTS replaces the single test concentration by a dilution series.
Turning to `O=C(Nc1ccc(-n2nc(C(F)(F)F)cc2C(F)(F)F)cc1)c1ccncc1F`, the “activity change, negative = inhibition” value was -14%.

`COc1cc(O)c2c(c1)/C=C/C[C@H](O)[C@H](O)C(=O)/C=C\C[C@H](C)OC2=O`: the molecule was called inactive.

Consider `COC(=O)/C=C/C=C/C(=O)OC1C=C2COC(=O)C2(O)C2(C)CCCC(C)(C)C12` (centres undefined), for which the “activity change, negative = inhibition” value was -19.1% [at 33.1 µM].

Turning to `CC[C@@H](C)Nc1cc(C(=O)NC2CC3CCC(C2)N3c2ccc(C(=O)C3CC3)cn2)c(C)cc1C(N)=O` (some centres undefined), the “activity change, negative = inhibition” value is 24.4%.

Regarding `COc1c(C(O)CC(C)C)ccc2c1C(=O)OCc1cc(C)cc(O)c1O2` (centres undefined), the “activity change, negative = inhibition” value was -25% [at 33.1 µM].

As to `C/C=C(\C)C(=O)O[C@@H]1[C@@H](C)[C@]2(O)[C@@H]3C=C(C)C(=O)[C@H]3CC(CO)=C[C@H]2C2C(C)(C)[C@@]21OC(=O)C(C)CC` (some centres undefined), the “outcome” value is “inactive [at 33.1 µM]”.

As for `CC(C)c1cccc(C(C)C)c1NC(=O)Nc1ccc(Sc2ccc([N+](=O)[O-])cc2)cc1`, the “activity change, negative = inhibition” value was -3.66%.

Take `Nc1nc(NC2CC2)cc(-c2cccc(Cl)c2Cl)n1`: the result was inactive.

As for `COc1cc2ncnc(Nc3ccc(F)c(Cl)c3)c2cc1O`, the “activity change, negative = inhibition” value is -25.3%.

As to `O=C1c2ccc(Nc3ccc(F)cc3F)cc2CCc2ccc(OCC(O)CO)cc21` (centres undefined), the “activity change, negative = inhibition” value is 11.8%.

Consider `Cc1nnc(C[C@@H]2C=C(c3ccc(Cl)cc3)c3ccccc3-n3c(C)nnc32)o1`, for which the “activity change, negative = inhibition” value is -18.1%.

Regarding `COc1ccc(C(=O)O[C@H]2C=COC=C3C=C4C(=O)N(C)C(=S)C(=O)N4[C@@H]32)cc1Oc1cc(C=O)ccc1O`, the “activity change, negative = inhibition” value is -14.5% [at 33.1 µM].

With `CCOC(=O)CCNc1cc(N2CCc3ccccc3CC2)nc(-c2cccnc2)n1`, the “activity change, negative = inhibition” value was 18%.

Turning to `c1cc(-c2cnn3cc(-c4ccc(N5CCNCC5)cc4)cnc23)c2cccnc2c1`, the “activity change, negative = inhibition” value was 16.3%.

Regarding `CC(C)c1noc(C2CCN(c3ncnc(Nc4ccc(S(C)(=O)=O)cc4F)c3[N+](=O)[O-])CC2)n1`, the molecule was called inactive.

On to `C/C=C/[C@@H]1C=C[C@@H]2C[C@H](C)CC[C@H]2[C@]1(C)/C(O)=C1/C(=O)[C@@H](CO)N(C)C1=O`, for which the “activity change, negative = inhibition” value is -2.71% [at 33.1 µM].

In the case of `COc1cc(N2CCC(O)CC2)ccc1Nc1nc(Nc2ccccc2S(=O)(=O)C(C)C)c2[nH]cnc2n1`, the “activity change, negative = inhibition” value is 42.1%.

`Cc1ccc(C)c(NC(=O)[C@@H]2CCCN2S(=O)(=O)c2cccc3cccnc23)c1`: the “activity change, negative = inhibition” value is 12.7%.

Take `CNc1ccc([N+](=O)[O-])c(Nc2ccc3[nH]ncc3c2)n1`: the “activity change, negative = inhibition” value was 9.2%.

Regarding `COC(=O)C1=COC(O[C@@H]2O[C@H](CO[C@@H]3O[C@H](COC(=O)/C=C\c4ccc(O)cc4)[C@@H](O)[C@H](O)[C@H]3O)[C@@H](O)[C@H](O)[C@H]2O)C2C(CO)=CCC12` (some centres undefined), the “activity change, negative = inhibition” value was -1.68% [at 15.1 µM].

Regarding `CC1=C(c2ccc(NC(=O)c3c(F)cccc3F)cc2)CN(c2nccs2)CC1`, the “activity change, negative = inhibition” value was 13.1%.

For `C=C1C(=O)OC2C1CCC1(C)C(O)CCC(=C)C21` (centres undefined), the “activity change, negative = inhibition” value was -9.6%.

Take `COc1ccc(CCO[C@@H]2O[C@H](CO[C@H]3OC[C@](O)(CO)[C@H]3O)[C@@H](OC(=O)/C=C/c3ccc(O)c(O)c3)[C@H](O[C@@H]3O[C@@H](C)[C@H](O)[C@@H](O)[C@H]3O)[C@H]2O)cc1OC`: the “activity change, negative = inhibition” value was -4.09% [at 15.1 µM].

Regarding `O=C(Nc1ncc([N+](=O)[O-])s1)c1ccccc1O`, the Potency was 22.4 µM (active).

`C#CCOc1ccc2c(c1)c(-c1ccc(C(C)C)cc1)nc(=O)n2C(C)C`: the “activity change, negative = inhibition” value is -12.3%.

For `Cc1cc2c(cc1N1C(=O)c3cccc4c(CCCO)ccc(c34)C1=O)n(C)c(=O)n2C`, the “activity change, negative = inhibition” value is 22.2% [at 15.1 µM].

As for `C=CC(=O)Nc1cc(-n2c(=O)ccc3cnc4ccc(-c5ccc(NS(C)(=O)=O)cc5)cc4c32)ccc1C`, the molecule was classed as inactive.

Regarding `C=C1C(=O)O[C@@H]2/C=C(\CO)CC/C=C(/C=O)C[C@H](O)[C@@H]12`, the “activity change, negative = inhibition” value is 5.36%.

For `C/C=C/C=C/C(=O)O[C@@H]1C=C2COC(=O)[C@]2(O)[C@@]2(C)CCCC(C)(C)[C@H]12`, the “outcome” value is “inactive [at 33.1 µM]”.

On to `CC(C)CCNC(=O)c1ccc2c(c1)nc(Nc1n[nH]c3ccc(-c4ccccc4OC(F)(F)F)cc13)n2C1CCC(O)CC1` (centres undefined), for which the “activity change, negative = inhibition” value is -13.9%.

In the case of `NC(=O)N1CCC(CC(=O)N2CCC(C3c4ncc(Br)cc4CCc4cc(Cl)cc(Br)c43)CC2)CC1` (centres undefined), the “activity change, negative = inhibition” value is 11.4%.

As to `COc1cc(/C=C2\CC[C@H]3COC[C@@H](c4cc(F)c(F)c(F)c4)N3C2=O)ccc1-n1cnc(C)c1`, the “activity change, negative = inhibition” value is 43.3%.

As for `O=C1C(Cc2ccc(O)cc2)N2C(=O)CCN(C(=O)NCc3ccccc3)C2CN1Cc1cccc2ccccc12` (centres undefined), the “activity change, negative = inhibition” value was 11.4%.

As to `CCCCOc1ccc(S(=O)(=O)n2c(C)nc3ccccc32)cc1`, the “activity change, negative = inhibition” value was 6.03% [at 33.1 µM].

Take `CCc1ccc(-c2nc(CSCC(=O)NCCc3ccccc3)c(C)o2)cc1`: the “activity change, negative = inhibition” value was -7.83%.

Take `CC[C@H](C(=O)Nc1ccccc1N1CCCC1)c1ccccc1`: the “activity change, negative = inhibition” value was -0.0501%.

As to `C[C@@H](NC(=O)[C@H](O)c1cc(F)cc(F)c1)C(=O)N[C@@H]1C(=O)N(C)c2ccccc2-c2ccccc21`, the “activity change, negative = inhibition” value was 18.5%.

Turning to `CC(=O)OC1C(OC(=O)c2ccccc2)C2C(C)(C)CCC(OC(C)=O)C2(C)C23CCC(C)(C2)C(=O)CC13` (centres undefined), the “activity change, negative = inhibition” value was -15% [at 33.1 µM].

Turning to `C/C=C(\C)C(=O)OC1C(C)C2(O)C(C=C(CO)CC3(O)C(=O)C(C)=CC32)C2C(C)(C)C12OC(C)=O` (centres undefined), the “activity change, negative = inhibition” value is -11.7% [at 33.1 µM].
